The text below walks through data of PubChem BioAssay (NCATS).

Assay [1] has as its target Cytochrome P450 3A4 (Homo sapiens) (UniProt P08684). As to the kind of experiment: qHTS Assay for Inhibitors and Substrates of Cytochrome P450 3A4 (AID 884). Further: nearly all actives have a fitted effect of over 50% in size. Further: potency means the concentration at half of the fitted maximal effect. On activity change, negative = inhibition: series mostly up to about 57 µM; on the % scale 0 is the no-effect control and ±100 the full control effect. Summed up: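 20 nM human CYP3A4 with 25 uM Luciferin-PPXE (at KM) in 200 mM KPO4, preincubated 10 min with compound; NADPH regeneration started a 60 min RT reaction. Luciferin detected by luminescence, normalized to 57 uM ketoconazole as full inhibition.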
(Quantitative high-throughput screening tests each substance at several concentrations.)

For assay [2] the target is unchanged. As to the kind of experiment: qHTS Assay for Activators of Cytochrome P450 3A4 (AID 885). Further: nearly all actives have a fitted effect of over 65% in size. Further: potency means the concentration at half of the fitted maximal effect. Summed up: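 Signal was normalized against complete inhibition by 57 uM ketoconazole. The reaction used 20nM CYP3A4 with 25uM Luciferin-PPXE, 10-min compound preincubation and a 60-min NADPH-supported step at RT.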
The target in assay [3] is Cytochrome P450 2C19 (Homo sapiens) (UniProt P33261). Nature of the assay: qHTS Assay for Inhibitors and Substrates of Cytochrome P450 2C19 (AID 899). Further: nearly all actives have a fitted effect of over 60% in size. Further: potency means the concentration at half of the fitted maximal effect. Summed up:
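Luminescent read-out of luciferin formed from Luciferin-H EGE (10uM, equal to KM). Enzyme 5nM in 50mM KPO4; compound added, 10 min at 37C, then NADPH regenerating system for 60 min at 37C. Full inhibition defined by 57uM ketoconazole.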

Assay [4] in a line: Confirmation and Secondary Assay for Modulators of Hemoglobin Beta Chain Splicing at IVS2 654 locus (AID 910).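 Further: HeLa cells stably carrying EGFP split by mutant beta-globin IVS2-654 intron; % of control where 0% means no effect.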 The essentials: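 HeLa cells stably expressing EGFP interrupted by β-globin IVS2-654 intron, seeded overnight in Opti-MEM/2% FCS, then treated 2 days at 37 °C. Restored splicing read as total peak GFP intensity per well by laser scanning cytometry (488 nm excitation, 500–520 nm emission); 500 nM antisense PNA as control.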

Assay [5] in a line: Confirmation and Secondary Assay for Modulators of Hemoglobin Beta Chain Splicing at IVS2 705 locus (AID 930).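 Further: HeLa cells stably expressing the EGFP-705 splicing reporter; GFP fluorescence per well restored by corrected splicing of the IVS2-705 intron in EGFP; series mostly up to about 46 µM; % of control where 0% means no effect.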 The essentials:
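Per-well GFP, captured at 1 x 8 µm resolution with 488 nm excitation, served as the read-out for HeLa EGFP-705 cells incubated 2 days with test compound versus DMSO.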

Assay [6] addresses Cytochrome P450 2D6 (Homo sapiens) (UniProt P10635). Nature of the assay: qHTS Assay for Inhibitors and Substrates of Cytochrome P450 2D6 (AID 891). Further: nearly all actives have a fitted effect of over 60% in size. Further: potency means the concentration at half of the fitted maximal effect.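 On activity change, negative = inhibition: luciferin methyl ether substrate demethylated by CYP2D6 with NADPH regeneration; on the % scale 0 is the no-effect control and ±100 the full control effect.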 Summed up:
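Human CYP2D6 (5 nM) with 30 uM Luciferin-ME EGE (at Km) in 100 mM KPO4, compound preincubated 10 min, then NADPH regeneration system for 60 min at room temperature. Luciferin read by luminescence; normalized to 1.43 uM quinidine.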

Values without a mark were called inactive. Records with an inconclusive call do not appear. Activity calls are given as the source filed them. The call rests on the fitted dose curve; in most records, active means well fitted curve in the direction sought with a large enough effect; inconclusive means small, poorly fitted or top-dose-only effect, or another doubt; inactive means no such curve, though single readings can be large; an effect the other way counts as inactive or inconclusive.

Cytochrome P450 3A4 (Homo sapiens), sequence (P08684 whole entry, looked up): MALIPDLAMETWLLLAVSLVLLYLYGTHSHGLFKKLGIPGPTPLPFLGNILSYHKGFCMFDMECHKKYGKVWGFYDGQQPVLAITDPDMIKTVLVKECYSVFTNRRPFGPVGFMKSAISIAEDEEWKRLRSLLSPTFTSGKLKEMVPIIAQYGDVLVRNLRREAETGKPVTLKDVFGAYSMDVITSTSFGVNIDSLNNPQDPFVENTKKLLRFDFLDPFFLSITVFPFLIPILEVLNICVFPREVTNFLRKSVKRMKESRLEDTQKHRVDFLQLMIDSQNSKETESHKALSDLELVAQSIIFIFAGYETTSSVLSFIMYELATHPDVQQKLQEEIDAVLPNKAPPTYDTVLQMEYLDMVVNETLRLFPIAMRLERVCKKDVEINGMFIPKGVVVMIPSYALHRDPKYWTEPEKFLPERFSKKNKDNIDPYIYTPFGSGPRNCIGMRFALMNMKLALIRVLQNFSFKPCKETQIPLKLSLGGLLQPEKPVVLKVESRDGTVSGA
Cytochrome P450 2C19 (Homo sapiens), sequence (P33261 whole entry, looked up): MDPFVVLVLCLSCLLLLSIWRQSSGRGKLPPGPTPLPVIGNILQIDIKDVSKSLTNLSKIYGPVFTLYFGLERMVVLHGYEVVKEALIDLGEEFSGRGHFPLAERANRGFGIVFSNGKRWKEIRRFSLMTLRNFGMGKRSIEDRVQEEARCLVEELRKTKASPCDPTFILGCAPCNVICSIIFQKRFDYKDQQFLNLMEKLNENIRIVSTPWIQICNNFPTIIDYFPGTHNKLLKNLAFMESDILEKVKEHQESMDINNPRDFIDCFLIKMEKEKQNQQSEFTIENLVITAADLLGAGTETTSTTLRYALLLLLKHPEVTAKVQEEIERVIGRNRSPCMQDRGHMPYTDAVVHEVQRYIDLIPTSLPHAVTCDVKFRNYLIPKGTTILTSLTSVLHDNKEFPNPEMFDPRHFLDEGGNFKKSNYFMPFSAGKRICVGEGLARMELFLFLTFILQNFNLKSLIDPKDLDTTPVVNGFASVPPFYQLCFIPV
Cytochrome P450 2D6 (Homo sapiens), sequence (P10635 whole entry, looked up): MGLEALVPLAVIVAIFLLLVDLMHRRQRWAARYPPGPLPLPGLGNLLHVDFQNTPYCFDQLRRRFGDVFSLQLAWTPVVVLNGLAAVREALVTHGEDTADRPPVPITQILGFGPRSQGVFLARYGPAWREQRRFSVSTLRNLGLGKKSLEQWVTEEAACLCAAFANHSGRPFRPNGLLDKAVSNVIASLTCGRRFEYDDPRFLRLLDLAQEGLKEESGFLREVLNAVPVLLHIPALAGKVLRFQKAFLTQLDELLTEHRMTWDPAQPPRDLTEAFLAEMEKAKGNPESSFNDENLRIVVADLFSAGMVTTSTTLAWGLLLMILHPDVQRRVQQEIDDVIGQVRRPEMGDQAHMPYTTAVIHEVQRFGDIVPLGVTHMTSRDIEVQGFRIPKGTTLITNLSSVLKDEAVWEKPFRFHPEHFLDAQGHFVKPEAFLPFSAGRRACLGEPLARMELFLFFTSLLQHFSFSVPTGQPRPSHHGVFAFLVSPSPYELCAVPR

Take `CCCNC(=O)OC[C@@H]1O[C@H](CCO/N=C2\c3cc(OC)ccc3O[C@H](c3cccc(OC)c3)[C@H]2O)C=C[C@@H]1Oc1ccc(OC)cc1`: the results for the Potency in assay [1] and in assay [3] were 5.01 µM (active) and 1.58 µM (active), respectively. Moreover, the activity change, positive = activation in assay [2] was -120% [at 11.4 µM].
For the compound `COc1ccc(O[C@H]2C=C[C@@H](c3ccccc3)O[C@H]2COC(=O)CC/C(C)=N\O[C@@H](C)CN2CCCCc3nc(C)c(C)cc32)cc1`, the Potency in assay [1] was 3.98 µM (active); in assay [3], 5.01 µM (active). In addition, the activity change, positive = activation in assay [2] was -114% [at 11.4 µM].
As for `COc1ccc2c(c1)OC/C(=C/c1ccc(OC)c(OC)c1)C2=O`, the Potency in assay [1] is 7.94 µM (active). For the same compound, the Potency entry in assay [2] is “inactive”. The compound was classed as inactive in assay [4] and in assay [5].
On to `C[C@@H](c1ccccc1)N1C(=O)[C@H]2[C@H]3[C@H](O)[C@H](O)C/C(=N/OC[C@@H](O)COCc4ccco4)[C@@H]3CC[C@@H]2C1=O`, for which the Potency in assay [1] was 3.16 µM (active). The activity change, positive = activation in assay [2] is -82.9% [at 11.4 µM]. Further, the Potency entry in assay [3] is “inactive”.
For the compound `C=CCC1C=CC(Oc2ccc(OC)cc2)C(COC(=O)c2ccc(Br)cc2)O1` (centres undefined), the Potency in assay [1] and in assay [3] was 3.16 µM (active) throughout. Further, the activity change, positive = activation in assay [2] was -92.4% [at 11.4 µM].
As for `CC(C)=CCc1c(O)cc2occ(-c3ccc4c(c3)OCO4)c(=O)c2c1O`, the Potency in assay [1] was 3.98 µM (active). Also, the Potency result in assay [2] is “inactive”. The result in assay [4] and in assay [5] was inactive.
For `COc1ccc(O[C@H]2C=C[C@@H](c3ccccc3)O[C@@H]2CO/N=C(\C)CCN2CCCCc3nc(C)c(C)cc32)cc1`, the Potency in assay [1] is 3.98 µM (active); in assay [3], 2.51 µM (active). Besides, in assay [2], the activity change, positive = activation was -86.9% [at 11.4 µM].
As for `COCOc1ccc(Br)cc1C(=O)[C@H]1O[C@H]1c1cccc(OC)c1`, the Potency in assay [1] was 3.98 µM (active); in assay [3] it was 0.0631 µM (active). Also, the activity change, positive = activation in assay [2] was -113% [at 11.4 µM].
The matching figures for `CCCNC(=O)OC[C@@H]1O[C@H](CCO/N=C\[C@@H](C)[C@H](OCc2ccccc2)C(C)C)C=C[C@@H]1Oc1ccc(OC)cc1`: 3.98 µM (active), 3.16 µM (active) and -83.7% [at 11.4 µM].
On to `COc1ccc(O[C@H]2C=C[C@@H](c3ccccc3)O[C@H]2CO/N=C\C[C@@H]2C=C[C@H](OC(C)=O)[C@H](COC(C)=O)O2)cc1`, for which the Potency was 3.98 µM (active) in assay [1] and 0.794 µM (active) in assay [3]. Moreover, the activity change, positive = activation in assay [2] was -90.6% [at 11.4 µM].
Take `COc1cc2c(cc1OC)-c1c(oc3cc(O)cc(O)c3c1=O)CO2`: in assay [1], the Potency was 10 µM (active). In addition, the Potency entry in assay [2] is “inactive”. The compound was classed as inactive in assay [4] and in assay [5].
`COc1cc(O)c(C(=O)/C=C/c2ccc(O)c(OC)c2)c(OC)c1`: the Potency in assay [1] was 7.94 µM (active). In assay [2], the Potency result is “inactive”. Moreover, the call in assay [4] and in assay [5] was inactive.
As to `COc1c(-c2coc3cc4c(cc3c2=O)CC(OC(C)=O)C(C)(C)O4)ccc2c1C=CC(C)(C)O2` (centres undefined), the Potency result in assay [1] is “inactive”. Besides, the Potency in assay [2] is 5.01 µM (active). The compound was classed as inactive in assay [4] and in assay [5].
With `OCC1OC(c2ccc3c(c2)OCO3)C=CC1Oc1cc(Cl)cc(Cl)c1` (centres undefined), the Potency in assay [1] was 0.316 µM (active); in assay [6], 3.16 µM (active); in assay [3] it was 0.0794 µM (active). In addition, the activity change, positive = activation in assay [2] is -90.6% [at 11.4 µM].
Take `O=C1C=CC(=C(c2ccc(O)cc2)c2ccc(O)cc2)C=C1`: the Potency in assay [1] is 20 µM (active). Further, the Potency result in assay [2] is “inactive”. Also, the outcome in assay [4] and in assay [5] was inactive.
As to `Nc1nc2c(ncn2C2OC(COC(=O)c3ccccc3)C(OC(=O)c3ccccc3)C2OC(=O)c2ccccc2)c(=O)[nH]1` (centres undefined), in assay [1], the Potency was 3.98 µM (active). Further, in assay [2], the Potency entry was “inactive”. The compound was classed as inactive in assay [4] and in assay [5].
`CC(=O)c1c(O)cc(O)cc1O`: the Potency in assay [1] was 3.16 µM (active). The Potency entry in assay [2] is “inactive”. Moreover, the call in assay [4] and in assay [5] was inactive.
`COc1cccc([C@@H]2Oc3ccc(OC)cc3/C(=N/O[C@@H](C)c3cc(-c4c(C)cc(C)cc4C)no3)[C@@H]2O)c1`: the Potency in assay [1] and in assay [3] was 1.58 µM (active) in each case. The activity change, positive = activation in assay [2] was -90.1% [at 11.4 µM].
Consider `COC(=O)C[C@@H]1O[C@H]1[C@H](C)[C@@H](OC)C(C)C`, for which the Potency in assay [1] and in assay [3] was 3.98 µM (active) throughout. In addition, the activity change, positive = activation in assay [2] is -66.6% [at 11.4 µM].
Turning to `COc1ccc(-c2cc(=O)c3ccccc3o2)cc1`, in assay [1], the Potency was 2 µM (active). The Potency result in assay [2] is “inactive”. In addition, the outcome in assay [4] and in assay [5] was inactive.
With `C=C(C)C(O)/C=C/c1cccc(OC)c1` (centres undefined), the Potency in assay [1] was 3.98 µM (active); in assay [3] it was 0.0126 µM (active). In assay [2], the activity change, positive = activation was -69.2% [at 11.4 µM].
On to `COC(=O)C/C=C\[C@@H](C)[C@@H](/C=N\OC[C@@H]1O[C@H](c2ccccc2)C=C[C@@H]1Oc1ccc(OC)cc1)OC`, for which the Potency in assay [1] is 3.16 µM (active); in assay [3], 1.58 µM (active). The activity change, positive = activation in assay [2] was -96.1% [at 11.4 µM].
`C=CCOC(=O)C(C(C)=O)C(NC(=O)OC)c1ccc(Cl)cc1` (centres undefined): the figures for the Potency in assay [1] and in assay [3] were 1.26 µM (active) and 0.251 µM (active), respectively. Besides, in assay [6], the Potency entry was “inactive”.
Regarding `COC(=O)NC(CC(C)=O)c1cccs1` (centres undefined), in assay [1], the activity change, negative = inhibition was -9.41% [at 11.4 µM]. The Potency entry in assay [6] and in assay [3] was “inactive” throughout.
Regarding `NC(=O)c1cc[n+](CC2=C(C(=O)O)N3C(=O)C(NC(=O)C(c4ccccc4)S(=O)(=O)[O-])C3SC2)cc1` (centres undefined), the Potency entry in assay [1] is “inactive”. In addition, the outcome in assay [5] was inactive.
